Compounds with a hit are over-represented: about 12% of the library has one in this group of screens.
Sm TGR block = qHTS Assay for the Inhibitors of Schistosoma Mansoni Peroxiredoxins | purified TGR, DTNB reduction, TNB absorbance 405 nm | Potency, µM (series often up to 114 µM), for inactives: at the highest dose activity change, negative = inhibition, actives largely listed as inhibitors | 360,000 tested, 3% active; also: % is scaled to controls: 0 for no effect and ±100 for the full control effect; nearly all actives have a fitted effect of over 60% in size
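TGR 20 nM + NADPH 100 uM (dispensed conc.), cpd preinc 15 min RT; start with NADPH (500 uM addition) then DTNB (15 mM addition). Kinetic TNB absorbance, 405 nm filter. Four-parameter Hill fit across titration.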
AmpC inh no detg = qHTS Inhibitors of AmpC Beta-Lactamase (assay without detergent) | Potency, µM (highest dose often 57.1 µM), for the others: at the top dose activity change, negative = inhibition, most hits filed as inhibitors | AmpC nitrocefin hydrolysis, absorbance 480 nm, 0.0001% Triton | P00811 | AID 485341, 2010 | 330,000 tested, 0.52% active;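 also: plate controls were no compound for no effect and no enzyme for full effect; nearly all actives have a fitted effect of over 20% in size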
Target sequence (P00811 whole entry, looked up): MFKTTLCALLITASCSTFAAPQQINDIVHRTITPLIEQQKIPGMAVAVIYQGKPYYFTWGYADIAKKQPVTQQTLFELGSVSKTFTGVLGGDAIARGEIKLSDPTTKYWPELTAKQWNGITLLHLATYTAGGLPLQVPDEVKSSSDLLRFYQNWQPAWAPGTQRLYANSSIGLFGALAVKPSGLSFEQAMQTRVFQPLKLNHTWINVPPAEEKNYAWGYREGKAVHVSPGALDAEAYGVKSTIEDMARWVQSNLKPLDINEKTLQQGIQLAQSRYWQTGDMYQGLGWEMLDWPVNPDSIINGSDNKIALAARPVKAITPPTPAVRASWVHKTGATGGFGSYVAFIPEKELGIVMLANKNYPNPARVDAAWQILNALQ
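20 mM phosphate pH 7.0 + 0.01% (detergent screen) or 0.0001% Triton X-100; 5.3 nM AmpC reagent; cpd preinc 15 min RT; nitrocefin (800 uM stock) to start; A480 q20 s × 4 min; Activity was normalised to no-enzyme and no-compound control wells.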
Pf growth 96h = Primary qHTS for delayed death inhibitors of the malarial parasite plastid, 96 hour incubation | 320,000 tested, 6.9% active | Potency, µM (series often up to 28.7 µM), inactives show top-dose activity change, negative = inhibition, actives largely listed as inhibitors | P. falciparum luciferase reporter growth, 96 h | AID 504834, 2011; also: % is scaled to controls: 0 for no effect and ±100 for the full control effect
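Delayed-death screen, second-generation endpoint: infected erythrocytes, 2% hematocrit, 0.05% parasitemia final; 96 hours at 37 C, 5% CO2; luciferase detection reagent; luminescence decrease equals reduced growth.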
AmpC detergent = qHTS Inhibitors of AmpC Beta-Lactamase (assay with detergent); AID 485294, 2010; AmpC hydrolysis of nitrocefin, absorbance 480 nm, 0.01% Triton; Potency, µM (top dose mostly 114 µM), for inactives: at the highest dose activity change, negative = inhibition, actives largely listed as inhibitors; 370,000 tested, 0.041% active; P00811;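 also: 0% = no-compound wells and -100% = no-enzyme wells; nearly all actives have a fitted effect of over 25% in size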
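AmpC (5.3 nM in the dispensed reagent) in 20 mM phosphate pH 7.0 with 0.01% (detergent screen) or 0.0001% Triton X-100 was preincubated with compounds for 15 min at room temperature. Nitrocefin was then added from an 800 uM solution, and hydrolysis was followed at 480 nm.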
Pf growth 48h = Primary qHTS for delayed death inhibitors of the malarial parasite plastid, 48 hour incubation. P. falciparum luciferase growth in erythrocytes, 48 h. AID 504832, 2011. 310,000 tested, 5.9% active. Potency, µM (titrated, usually from 28.7 µM), inactives show at the top dose activity change, negative = inhibition, most hits filed as inhibitors; also: % is scaled to controls: 0 for no effect and ±100 for the full control effect
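Parasite viability was followed by luminescence of a genomically integrated firefly luciferase. Cultures held 0.1% parasitemia at 2% hematocrit (final), incubated under 5% CO2 at 37 C.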
SARS PLpro yeast = qHTS of Yeast-based Assay for SARS-CoV PLP; 330,000 tested, 0.19% active; AID 485353, 2010; S. cerevisiae expressing SARS-CoV PLpro, growth rescue; Potency, µM (doses to about 32.9 µM), without a hit: at the highest dose activity, positive = growth rescue, usual class: activators; calls by dose curve; also: 0% is about no effect; nearly all actives have a fitted effect of over 55% in size
Active calls of the source: *; ? = inconclusive; / = not tested or not shown. Unless noted, calls follow the shape of the dose curve; as a rule, active = well fitted curve in the direction sought with a large enough effect; inconclusive = small, poorly fitted or top-dose-only effect, or another doubt; inactive = no such curve, though single readings can be large; an effect the other way counts as inactive or inconclusive. Potency is read from the fitted curve at half-maximal effect.

SMILES | Sm TGR block | AmpC inh no detg | Pf growth 96h | AmpC detergent | Pf growth 48h | SARS PLpro yeast
O=S(=O)(c1ccc(OCC(O)CN2CCN(c3ccccc3O)CC2)cc1)N1CCOCC1 (configuration not stated) | 3% | 28% | 11% | ? | ? | -3%
CSCC[C@H](NC(=O)c1cccc(S(=O)(=O)N2CCCCC2)c1)c1nc2ccccc2[nH]1 | / | -19% | / | / | / | 0%
O=C(C[n+]1ccc(/C=N/O)cc1)NCc1ccccc1 | 6% | -4% | -21% | 0% | -16% | 0%
Cc1ccc(NC(=O)C2CCN(C(=O)c3cnn(-c4ccccc4)c3-n3cccc3)CC2)cc1Cl | -1% | / | / | 3% | / | /
COc1cc(OC)c(C(=O)NNC(=S)NC2CCCCC2)cc1OC | 5% | -17% | 0% | 0% | 3% | 10%
CCOc1ccc(CNCc2c(C(=O)O)c(C)n(Cc3ccc(F)cc3Cl)c2C)cc1 | -14% | / | / | -6% | / | /
CCOc1ccccc1CNC(=O)CCCn1c(=O)c2cccn2c2ccc(F)cc21 | -4% | / | / | -1% | / | /
COc1ccccc1CC(=O)Nc1cccc(C(=O)NN2C(=O)c3ccccc3C2=O)c1 | 2% | -35% | 9.3µM* | -9% | -2% | 20%
O=C(CC1OCC2CCCN2C1=O)Nc1ccc([N+](=O)[O-])cc1 (configuration not stated) | 25µM* | -36% | 24% | -10% | 6% | -26%
CN(CC(=O)N(C)CC(=O)Nc1c(Cl)cccc1Cl)Cc1ccccc1F | / | -2% | / | / | / | 0%
CC(=O)Oc1cccc(N2C(=O)C3C(C2=O)C2C=CC3C23CC3)c1 (configuration not stated) | 40µM* | -3% | 80% | ? | 5% | -1%
NC(=O)CNC(=O)[C@@H]1CC2(CC(c3cccc([N+](=O)[O-])c3)=NO2)CN1C(=O)c1ccccc1 (some centres not stated) | -6% | 130% | ? | ? | 3% | 10%
CCN(CC)S(=O)(=O)c1ccc(Cl)c(C(=O)Nc2ccc(Cl)cc2[N+](=O)[O-])c1 | 4% | -5% | ? | ? | -17% | -5%
O=C(COc1ccccc1)N1CCN(c2nnc(-c3ccccc3)c3ccccc23)CC1 | -6% | 38% | 10µM* | -13% | ? | 3%
CC1(C)CC(=O)C(Sc2ccccc2)=C(O)C1 | 10µM* | -32% | -8% | -13% | 32% | -1%
Cc1ccc(-n2nc3c(=O)n(CCCC(=O)NCc4cccc(F)c4)nc(C)c3c2C)cc1 | 4% | 94% | 46% | 0% | 10µM* | 0%
NC(=O)c1sc2nc3c(c(-c4cccs4)c2c1N)CCCCC3 | -1% | -18% | 32% | -14% | 18% | 6%
O=c1c2cnn(-c3ccccc3)c2nc(-c2cccs2)n1-c1cccc(Cl)c1 | 1% | -23% | ? | -15% | 13µM* | 1%
C/C(=N\Nc1nc2ccccc2c(=O)n1O)c1ccco1 | 40µM* | -14% | 280% | -1% | 162% | 8%
CCNC(=S)NNC(=O)c1cc(-c2cc(C)ccc2C)nc2ccccc12 | -10% | -53% | 5.2µM* | -5% | ? | 12%
CC(=O)c1c(C)[nH]c(C(=O)NCCc2c[nH]c3ccccc23)c1C | 1% | -16% | 38% | -17% | 10% | 2%
O=C(c1cc(Sc2ccc(Cl)cc2)nc2ccccc12)N1CCN(c2ccccn2)CC1 | -4% | 27% | 57% | 5% | 12µM* | -17%
C/C(=N\NC(=O)c1c(Cl)cnn1C)c1cccnc1 | -18% | -10% | 7% | 1% | 48% | -4%
